We go through 16 compounds from PubChem BioAssay.

Assay [1] in a line: antimalarial activity against Dd2 strain (AID 2302;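 active means growth inhibition above 50% at the single 2 µM test dose, taken to imply half-maximal potency below 2 µM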;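 further: 0% = DMSO untreated growth and 100% = chloroquine plus artemisinin killed control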). Conditions: P. falciparum Dd2 in RBCs, LDH growth readout, 72 h; at 2 µM; active compounds read high.
The nature of assay [2]: human hepatoma cell viability loss – ATP luminescence, cytotoxicity control for P. falciparum antimalarial project, primary screen (AID 2303;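 active means inhibition above 50%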;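 further: 0% = DMSO wells and 100% = digitonin-killed cells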). Conditions: HepG2 viability, 24-48 h, at 10 µM, active compounds read high.
For assay [3], the target named is L-lactate dehydrogenase (Plasmodium falciparum (isolate CDC / Honduras)) (UniProt Q27743). In words: PfLDH activity inhibition – cell lysate, 3D7 strain, counter-screen for P. falciparum growth inhibition project (AID 2304).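 Further: 0% = vehicle and 100% = reference inhibitor.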 Conditions: P. falciparum 3D7 crude extract, LDH APAD/NBT absorbance; at 2 µM; active compounds read high.
Assay [4] in a line: inhibition of 3D7 malaria parasite growth – strain 3D7 (AID 2306).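 Further: 0% = DMSO wells and 100% = chloroquine plus artemisinin control wells.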 Conditions: P. falciparum 3D7 erythrocytic growth, LDH absorbance, 72 h; at 2 µM; active compounds read high.
The target in assay [5] is Calcium-dependent protein kinase 1 (Plasmodium falciparum (isolate 3D7)) (UniProt P62344). Description: PfCDPK1 kinase inhibitors, biochemical, TCAMS library (AID 1159585; cut-off not given, nearly all actives have IC50 up to about 0.98 µM;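 further: inhibitors leave more ATP so luminescence rises with inhibition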). The note with it: recombinant PfCDPK1, Kinase-Glo ATP depletion luminescence. A general note: Kinase-Glo reads ATP consumption through a luciferase reaction.
Assay [6] deals with Plasmodium falciparum protein kinase 6 (PK6, PF3D7_1337100) (UniProt Q8IDW1). In words: PfPK6 kinase inhibitors, biochemical, TCAMS library (AID 1159586). Conditions: recombinant PfPK6, Kinase-Glo ATP depletion luminescence.
Assay [7] addresses Protein kinase 7 (PK7), Plasmodium falciparum 3D7 (PF3D7_0213400) (UniProt Q7YTF7). Description: inhibition of Plasmodium PK7 catalytic activity – biochemical, TCAMS antimalarial set, Kinase-Glo luminescence (AID 1159587). The note with it: recombinant PfPK7, Kinase-Glo ATP depletion luminescence.
The target of assay [8] is Calcium-dependent protein kinase 4 (Plasmodium falciparum (isolate 3D7)) (UniProt Q8IBS5). Description: PfCDPK4 kinase inhibitors, biochemical, TCAMS library (AID 1159588; cut-off not given, nearly all actives have IC50 up to about 0.91 µM). The note with it: recombinant PfCDPK4, Kinase-Glo ATP depletion luminescence.

Values without a mark were called inactive. For some assays here: Results with a measured potency or affinity are listed apart. The source made the active and inactive calls. Unless noted, how the calls were made is not given here.

Calcium-dependent protein kinase 4 (Plasmodium falciparum (isolate 3D7)), sequence (Q8IBS5 whole entry, looked up): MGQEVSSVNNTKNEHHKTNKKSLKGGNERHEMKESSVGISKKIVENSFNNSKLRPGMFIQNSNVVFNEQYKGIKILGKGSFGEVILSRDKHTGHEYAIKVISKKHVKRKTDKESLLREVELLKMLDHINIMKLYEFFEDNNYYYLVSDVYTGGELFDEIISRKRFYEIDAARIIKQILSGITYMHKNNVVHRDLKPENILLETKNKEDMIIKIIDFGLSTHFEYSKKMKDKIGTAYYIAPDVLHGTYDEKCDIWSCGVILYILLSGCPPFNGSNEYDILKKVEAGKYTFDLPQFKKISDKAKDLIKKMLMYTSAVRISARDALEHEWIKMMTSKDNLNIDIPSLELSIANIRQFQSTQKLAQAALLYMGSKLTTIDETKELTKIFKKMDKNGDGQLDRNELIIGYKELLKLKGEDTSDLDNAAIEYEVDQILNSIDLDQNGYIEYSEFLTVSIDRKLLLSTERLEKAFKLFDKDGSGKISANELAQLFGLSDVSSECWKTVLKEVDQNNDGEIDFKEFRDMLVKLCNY
L-lactate dehydrogenase (Plasmodium falciparum (isolate CDC / Honduras)), sequence (Q27743 whole entry, looked up): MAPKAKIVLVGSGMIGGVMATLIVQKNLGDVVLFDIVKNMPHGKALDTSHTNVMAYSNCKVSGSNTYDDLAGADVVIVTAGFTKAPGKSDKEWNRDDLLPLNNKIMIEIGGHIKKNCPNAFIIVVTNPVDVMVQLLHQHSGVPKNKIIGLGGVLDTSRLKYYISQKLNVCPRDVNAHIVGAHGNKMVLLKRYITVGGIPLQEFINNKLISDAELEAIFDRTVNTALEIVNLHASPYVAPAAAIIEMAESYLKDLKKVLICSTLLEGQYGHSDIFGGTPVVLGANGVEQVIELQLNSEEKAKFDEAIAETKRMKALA
Calcium-dependent protein kinase 1 (Plasmodium falciparum (isolate 3D7)), sequence (P62344 whole entry, looked up): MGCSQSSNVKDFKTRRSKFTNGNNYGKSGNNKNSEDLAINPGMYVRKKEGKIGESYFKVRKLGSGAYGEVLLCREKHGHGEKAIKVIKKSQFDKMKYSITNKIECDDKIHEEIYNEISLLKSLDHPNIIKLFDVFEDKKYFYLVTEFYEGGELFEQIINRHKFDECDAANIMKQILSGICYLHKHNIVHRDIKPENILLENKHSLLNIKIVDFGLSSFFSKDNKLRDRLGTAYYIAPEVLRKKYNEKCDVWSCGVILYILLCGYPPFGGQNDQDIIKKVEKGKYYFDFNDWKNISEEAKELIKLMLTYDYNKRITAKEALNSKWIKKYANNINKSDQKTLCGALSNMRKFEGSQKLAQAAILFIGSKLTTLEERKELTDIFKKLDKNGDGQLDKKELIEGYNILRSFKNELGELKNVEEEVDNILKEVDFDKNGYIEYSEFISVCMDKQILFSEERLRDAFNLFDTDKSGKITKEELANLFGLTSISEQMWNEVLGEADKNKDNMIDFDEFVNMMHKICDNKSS
Protein kinase 7 (PK7), Plasmodium falciparum 3D7 (PF3D7_0213400), sequence (Q7YTF7 1-343): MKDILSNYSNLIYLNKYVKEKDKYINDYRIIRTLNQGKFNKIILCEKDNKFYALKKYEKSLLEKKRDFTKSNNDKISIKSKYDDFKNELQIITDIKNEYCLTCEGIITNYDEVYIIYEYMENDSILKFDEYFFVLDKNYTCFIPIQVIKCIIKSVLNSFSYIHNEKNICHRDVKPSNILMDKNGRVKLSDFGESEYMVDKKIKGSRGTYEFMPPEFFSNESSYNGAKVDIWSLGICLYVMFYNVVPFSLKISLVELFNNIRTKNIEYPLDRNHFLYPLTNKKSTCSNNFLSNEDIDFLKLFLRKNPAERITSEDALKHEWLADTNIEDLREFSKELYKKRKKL
Plasmodium falciparum protein kinase 6 (PK6, PF3D7_1337100), sequence (Q8IDW1 1-305): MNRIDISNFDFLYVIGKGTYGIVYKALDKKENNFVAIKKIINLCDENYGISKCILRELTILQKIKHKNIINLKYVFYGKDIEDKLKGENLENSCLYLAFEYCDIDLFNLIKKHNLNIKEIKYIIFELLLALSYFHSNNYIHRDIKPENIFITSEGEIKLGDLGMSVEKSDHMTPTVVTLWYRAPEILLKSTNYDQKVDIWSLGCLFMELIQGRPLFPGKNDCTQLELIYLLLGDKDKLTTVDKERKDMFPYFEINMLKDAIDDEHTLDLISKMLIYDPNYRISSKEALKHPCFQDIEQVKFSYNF

`CCCCSc1c(CNCCCCCCNCc2ccc3ccccc3c2SCCCC)ccc2ccccc12`: the figures for the growth inhibition in assay [1] and in assay [4] were 62% (active) and 93% (active), respectively. Moreover, the figures for the inhibition in assay [2] and in assay [3] were 99% (active) and -9%, respectively. Moreover, the result in assay [5], in assay [6], in assay [7] and in assay [8] was inactive.
`O=C(NC(Nc1ccc([N+](=O)[O-])cc1)C(Cl)(Cl)Cl)c1cccc(Cl)c1` (stereo not drawn): the values for the growth inhibition in assay [1] and in assay [4] were 17% and 92% (active), respectively. For the same compound, the inhibition in assay [2] was -2%; in assay [3], 0%. Also, the outcome in assay [5], in assay [6], in assay [7] and in assay [8] was inactive.
As to `COc1ccc(C(C(=O)NC2CCN(C[C@H](O)c3ccnc4ccc(OC)cc34)CC2)N2CCN(Cc3ccccc3)CC2)cc1` (stereo partly drawn), the growth inhibition in assay [1] is 72% (active); in assay [4], 100% (active). For the same compound, the figures for the inhibition in assay [2] and in assay [3] were 18% and -9%, respectively. Moreover, the result in assay [5], in assay [6], in assay [7] and in assay [8] was inactive.
Take `Fc1ccccc1COc1ccc(Nc2ncnc3ccc(I)cc23)cc1Cl`: the results for the growth inhibition in assay [1] and in assay [4] were 37% and 90% (active), respectively. The inhibition in assay [2] was 17%; in assay [3], -4%. In addition, the result in assay [5], in assay [6], in assay [7] and in assay [8] was inactive.
For `CC(=O)Nc1ccc(OCCN(Cc2ccccc2C(F)(F)F)c2ccc(C#N)c(C(F)(F)F)c2)cc1`, the growth inhibition is 81% (active) in assay [1] and 101% (active) in assay [4]. Further, the results for the inhibition in assay [2] and in assay [3] were 8% and 0%, respectively. Moreover, the result in assay [5], in assay [6], in assay [7] and in assay [8] was inactive.
With `COc1ccc(-c2cccc(NC(=O)c3cccc(Cl)c3)c2)cc1CN1CCNCC1`, the growth inhibition was 52% (active) in assay [1] and 101% (active) in assay [4]. For the same compound, the results for the inhibition in assay [2] and in assay [3] were 29% and 9%, respectively. The result in assay [5], in assay [6], in assay [7] and in assay [8] was inactive.
Regarding `CS(=O)(=O)c1ccc(CNCc2cccc(-c3cccc(-c4nc5ccc(F)cc5[nH]4)c3)c2)cc1`, the growth inhibition in assay [1] is 84% (active); in assay [4], 102% (active). Moreover, the inhibition in assay [2] is 11%; in assay [3] it was -3%. For the same compound, the result in assay [5], in assay [6], in assay [7] and in assay [8] was inactive.
Take `CN1CCCN(Cc2ccc(-c3cccc(NC(=O)c4ccc(F)cc4)c3)cc2)CC1`: the growth inhibition is 8% in assay [1] and 89% (active) in assay [4]. Moreover, the inhibition in assay [2] was 29%; in assay [3], 1%. Besides, the result in assay [5], in assay [6], in assay [7] and in assay [8] was inactive.
On to `CC(C)(C)C1CCc2nc(N)nc(N)c2C1` (stereo not drawn), for which the growth inhibition in assay [1] was 38%; in assay [4] it was 94% (active). In addition, the results for the inhibition in assay [2] and in assay [3] were 69% (active) and 6%, respectively. Also, the outcome in assay [5], in assay [6], in assay [7] and in assay [8] was inactive.
Consider `O=C(Nc1cc(Cl)ccc1O)c1ccc(Oc2ccc(C(=O)Nc3cc(Cl)ccc3O)cc2)cc1`, for which the growth inhibition in assay [1] is 91% (active); in assay [4] it was 97% (active). Also, the values for the inhibition in assay [2] and in assay [3] were 32% and -3%, respectively. Moreover, the result in assay [5], in assay [6], in assay [7] and in assay [8] was inactive.
Turning to `O=C(Nc1ccc(CN2CCN(S(=O)(=O)c3ccc(Cl)s3)CC2)cc1)c1cccs1`, the growth inhibition in assay [1] was 87% (active); in assay [4], 92% (active). In addition, the inhibition is 14% in assay [2] and 2% in assay [3]. Besides, the result in assay [5], in assay [6], in assay [7] and in assay [8] was inactive.
With `O=C(/C=C/c1ccc(Cl)c(Cl)c1)NCCCCCN1CCC(NC(=O)Nc2ccccc2Cl)CC1`, the results for the growth inhibition in assay [1] and in assay [4] were 23% and 102% (active), respectively. Further, the inhibition was 56% (active) in assay [2] and 3% in assay [3]. Further, the outcome in assay [5], in assay [6], in assay [7] and in assay [8] was inactive.
Turning to `CCCS(=O)(=O)N1CCC(CO)(Cc2ccccc2C(F)(F)F)CC1`, the growth inhibition in assay [1] was 57% (active); in assay [4] it was 97% (active). The inhibition in assay [2] was -1%; in assay [3], -2%. The result in assay [5], in assay [6], in assay [7] and in assay [8] was inactive.
Regarding `O=C(/C=C/c1ccc(Cl)c(Cl)c1)NCCCCCN1CC[C@H](NC(=O)c2ccc3c(c2)OCO3)C1`, the results for the growth inhibition in assay [1] and in assay [4] were 3% and 94% (active), respectively. The inhibition was 32% in assay [2] and 0% in assay [3]. For the same compound, the result in assay [5], in assay [6], in assay [7] and in assay [8] was inactive.
As to `CCN(CC(C)O)C(=O)c1ccc(-c2ccc(-c3nc4c(C)cccc4[nH]3)cc2)cc1` (stereo not drawn), the growth inhibition was 13% in assay [1] and 94% (active) in assay [4]. The values for the inhibition in assay [2] and in assay [3] were 18% and -5%, respectively. The result in assay [5], in assay [6], in assay [7] and in assay [8] was inactive.
Consider `Cc1cc(N[C@@H](Cc2ccccc2)C(=O)NCCc2ccccc2)nc(NCCc2ccc(F)cc2)n1`, for which the growth inhibition in assay [1] is 89% (active); in assay [4] it was 99% (active). Also, the inhibition in assay [2] was 9%; in assay [3] it was 2%. In addition, the result in assay [5], in assay [6], in assay [7] and in assay [8] was inactive.

One may read the inhibition as the change of the read-out against control, counted positive when it falls.
